These results are taken from PubChem BioAssay (NCI).

Test systems include SK-MEL-2 melanoma; EKVX NSCLC; UO-31 renal; TK-10 renal; ACHN renal; CAKI-1 renal; A498 renal; CCRF-CEM leukemia; MOLT-4 leukemia.
Holding throughout (test): NCI-60 one-dose screen, 48 h (100 = growth as untreated, 0 = no growth, -100 = all killed)
What all share (settings): 10 µM

This is part of a sample that, as a whole, favours compounds with a hit. Of some 83,000 tested, about 20% had one in any assay.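 Step 1: grow cells in 96-well plates. Step 2: add test compound at a single concentration. Step 3: incubate 48 h. Step 4: record percent growth.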 Values without a mark were called inactive. The source made the active and inactive calls. Rule for the calls: active = growth percent below 10; inactive = the rest.

Turning to `O=C(NCCc1nccs1)c1cnc2c(S)cccc2c1`, the growth in the assay on SK-MEL-2 melanoma is 22.6%; in the assay with EKVX NSCLC, 16.3%; in the assay with UO-31 renal it was 12.9%; in the assay on TK-10 renal, 38.5%; in the assay on ACHN renal it was 29%; in the assay on CAKI-1 renal, 19%. For the same compound, the growth is -2.06% (active) in the assay on A498 renal, 15.4% in the assay with CCRF-CEM leukemia and 15.1% in the assay with MOLT-4 leukemia.
In the case of `Cc1ccc2c(c1)-c1cc(C)nn1-c1ccc(C#N)cc1O2`, the growth was 44.7% with SK-MEL-2 melanoma; 65.7% in the assay with EKVX NSCLC; 47.4% with UO-31 renal; 84.1% in the assay with TK-10 renal; 91.5% with ACHN renal; 71.9% with CAKI-1 renal. Also, the growth with A498 renal is 47.2%; in the assay on CCRF-CEM leukemia it was 46.2%; in the assay with MOLT-4 leukemia, 49.6%.
In the case of `N#CN1CC[C@H](C(=O)Nc2ncc(-c3ccncc3)s2)C1`, the growth was -36.1% (active) in the assay on SK-MEL-2 melanoma; 1.46% (active) in the assay on EKVX NSCLC; 8.4% (active) in the assay on UO-31 renal; -24.9% (active) in the assay on TK-10 renal; 6.59% (active) in the assay on ACHN renal; 10% in the assay on CAKI-1 renal. Further, the growth with A498 renal is -49.4% (active); in the assay with CCRF-CEM leukemia, 7.15% (active); in the assay with MOLT-4 leukemia, -20.4% (active).
Turning to `Cc1ccc2c3c(cccc13)-c1ccccc1C2=O`, the growth was 97.2% in the assay on SK-MEL-2 melanoma; 67.8% in the assay with EKVX NSCLC; 75.2% in the assay with UO-31 renal; 94% in the assay on TK-10 renal; 96.8% with ACHN renal; 89% with CAKI-1 renal. Also, the growth is 78.2% in the assay with A498 renal, 83.5% with CCRF-CEM leukemia and 87.4% in the assay on MOLT-4 leukemia.
As for `Nc1nsc(C(=O)c2ccc(O)cc2)n1`, the growth with SK-MEL-2 melanoma is 102%; with EKVX NSCLC, 97.9%; with UO-31 renal, 79.5%; in the assay with TK-10 renal, 108%; in the assay on ACHN renal, 91.1%; with CAKI-1 renal, 92%. The growth in the assay with A498 renal was 115%; in the assay on CCRF-CEM leukemia, 89.8%; in the assay on MOLT-4 leukemia it was 110%.
For the compound `CCOC(=O)[C@@H](Cc1ccccc1)NC(=O)c1[nH]c2ccc(Cl)cc2c(=O)c1C`, the growth with SK-MEL-2 melanoma was 89%; in the assay with EKVX NSCLC, 97.4%; with UO-31 renal, 84.7%; in the assay with TK-10 renal, 91.3%; with ACHN renal it was 95.6%; in the assay with CAKI-1 renal, 86.6%. Moreover, the results for the growth in the assay with A498 renal, in the assay with CCRF-CEM leukemia and with MOLT-4 leukemia were 143%, 74.4% and 93.3%, respectively.
For the compound `CC(=O)Nc1ccc2c(c1)C(N1CC3CCC(CC3)C1)c1ccccc1-2` (stereo unspecified), the growth with SK-MEL-2 melanoma was 96.7%; in the assay on EKVX NSCLC it was 88.5%; with UO-31 renal it was 66.7%; in the assay with TK-10 renal, 113%; with ACHN renal it was 93%; with CAKI-1 renal, 70.9%. Moreover, the growth with A498 renal is 78.5%; in the assay on CCRF-CEM leukemia it was 74.5%; in the assay on MOLT-4 leukemia, 63.5%.
As for `CCOc1nc(-c2ccccc2)cc2c(O)c(C(=O)NCCCO)[nH]c(=O)c12`, the growth in the assay with SK-MEL-2 melanoma is 92.7%; in the assay on EKVX NSCLC it was 108%; in the assay on UO-31 renal, 79.6%; in the assay on TK-10 renal, 146%; in the assay on ACHN renal, 91.6%; with CAKI-1 renal it was 87.8%. Also, the figures for the growth in the assay with A498 renal, in the assay with CCRF-CEM leukemia and with MOLT-4 leukemia were 93.5%, 68% and 97%, respectively.
For `N#CN1CC[C@H](C(=O)Nc2ncc(-c3ccccc3)s2)C1`, the growth with SK-MEL-2 melanoma is -43.8% (active); in the assay on EKVX NSCLC, -0.13% (active); with UO-31 renal it was 7.47% (active); in the assay on TK-10 renal, -30.9% (active); in the assay with ACHN renal it was 4.65% (active); in the assay with CAKI-1 renal, 9.65% (active). Further, the growth with A498 renal is -47% (active); in the assay with CCRF-CEM leukemia, 9.27% (active); with MOLT-4 leukemia, -19.7% (active).
For the compound `NC1CCC(Nc2nc(NCc3ccc(-c4ccccc4O)nc3)c3ncn(C4CCCC4)c3n2)CC1` (stereo unspecified), the growth in the assay on SK-MEL-2 melanoma is -81.4% (active); in the assay with EKVX NSCLC, -20.1% (active); with UO-31 renal, 14.2%; with TK-10 renal, 0.221% (active); in the assay with ACHN renal it was -3.2% (active); in the assay on CAKI-1 renal, 14.1%. The growth was -82.1% (active) with A498 renal, -5.6% (active) in the assay with CCRF-CEM leukemia and -11.2% (active) in the assay with MOLT-4 leukemia.
As to `CNC(=O)c1cc(Oc2ccc(NC(=O)Nc3ccc(Cl)c(OC(C)C)c3)c(F)c2)ccn1`, the growth was 50.2% in the assay with SK-MEL-2 melanoma; 34.8% in the assay with EKVX NSCLC; 45.2% in the assay with UO-31 renal; 66.7% in the assay with TK-10 renal; 41.9% in the assay with ACHN renal; 64.1% in the assay with CAKI-1 renal. The results for the growth with A498 renal, in the assay on CCRF-CEM leukemia and in the assay with MOLT-4 leukemia were 48.7%, 46.8% and 30.9%, respectively.
With `CCN(CCCNC(=O)Cc1cc(=O)oc2cc(N(C)C)ccc12)CCNc1ccnc2cc(Cl)ccc12`, the growth in the assay with SK-MEL-2 melanoma is 117%; in the assay with EKVX NSCLC, 99.8%; in the assay on UO-31 renal, 84.7%; in the assay on TK-10 renal it was 87.4%; in the assay with ACHN renal it was 78.6%; with CAKI-1 renal it was 106%. For the same compound, the growth with A498 renal was 81.5%; with CCRF-CEM leukemia, 53.9%; in the assay on MOLT-4 leukemia, 44.4%.
For `COCc1cc2c(cc1Br)OCO2`, the growth was 96.7% in the assay on SK-MEL-2 melanoma; 102% in the assay on EKVX NSCLC; 84.6% in the assay with UO-31 renal; 95.7% in the assay with TK-10 renal; 101% with ACHN renal; 95% in the assay with CAKI-1 renal. Besides, the growth in the assay on A498 renal is 91.2%; in the assay with CCRF-CEM leukemia, 71.9%; with MOLT-4 leukemia, 107%.
With `COCCOC(=O)NC(=O)Nc1ccc(C(=O)c2ccc(Cl)cc2)cc1`, the growth in the assay with SK-MEL-2 melanoma was 27.6%; with EKVX NSCLC, 31.4%; with UO-31 renal it was 40.3%; in the assay on TK-10 renal, 53.2%; with ACHN renal, 42.7%; in the assay on CAKI-1 renal, 32.8%. For the same compound, the growth with A498 renal was 19.3%; in the assay with CCRF-CEM leukemia, 18.5%; in the assay with MOLT-4 leukemia, 32.7%.
